Common to all, as to test: NCI-60 one-dose screen, 48 h (100 = growth as untreated, 0 = no growth, -100 = all killed)
Settings in all cases: 10 µM unless noted

For assay [1], the system named is SK-MEL-2 melanoma.
The test system of assay [2] is EKVX NSCLC.
For assay [3], the system named is SN12C renal.
In assay [4] the test system is UO-31 renal.
Assay [5] has as its system TK-10 renal.
Assay [6] concerns ACHN renal.
The test system of assay [7] is CAKI-1 renal.
Assay [8] concerns A498 renal.
Assay [9] has as its system CCRF-CEM leukemia.
Assay [10] concerns MOLT-4 leukemia.

Compounds without any hit were thinned out: in the full panel of roughly 83,000, 20% have a hit.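 Cell lines were cultured in 96-well plates, exposed to a single compound concentration, and assessed for percent growth 48 hours later.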 Values without a mark were called inactive. The source made the active and inactive calls. How the source made its calls: active means growth percent below 10; inactive means the rest.

Our source for the growth values is PubChem BioAssay (NCI).

Consider `CCOC(=O)C#Cc1c(C(=O)OCC)nnn1[C@@H]1O[C@H](COC)[C@@H](OC)[C@H]1OC`, for which the growth is 92% in [1]; 107% in assay [2]; 82.5% in assay [3]; 29.2% in assay [4]; 11.1% in [5]; -35.3% (active) in assay [6]. For the same molecule, the growth in assay [7] is -91.2% (active); in [8], 99.1%; in assay [9] it was 27.7%; in assay [10], 58.6%.
Regarding `CCCC(O)Cn1ncc(C(=O)OCC)c1NC(=O)NCc1cccc(C(F)(F)F)c1` (stereo not drawn), the growth in [1] was 73.4%; in assay [2] it was 90.5%; in assay [3] it was 93.7%; in assay [4], 65%; in [5], 90.4%; in [6] it was 97.7%. For the same molecule, the growth in assay [7] was 83.8%; in [8], 99%; in assay [9], 5.39% (active); in assay [10], 62%.
With `COc1cc(OC)c2c(=O)c3c(CC=C(C)C)cc(OC)c(O)c3oc2c1`, the growth in [1] was 91.4%; in [2] it was 89.6%; in assay [3] it was 96%; in assay [4] it was 72%; in assay [5] it was 82.9%; in assay [6] it was 79.7%. The growth in assay [7] is 75.3%; in [8], 67.7%; in [9], 76.9%; in assay [10], 66.4%.
On to `COc1cc2c(c(OC)c1OC)C(=O)CC(c1cccc(C(=O)Nc3ccc(C#N)cc3)c1)O2` (stereo not drawn), for which the growth is 74.6% in [1]; 80.2% in [2]; 72.1% in assay [3]; 52% in assay [4]; 92.3% in assay [5]; 79.4% in assay [6]. For the same molecule, the growth was 71.6% in assay [7], 72.1% in assay [8], 25% in assay [9] and 20% in [10].
Take `C=C(c1ccc(C(=O)O)c(F)c1)c1cc2c(cc1C)C(C)(C)CCC2(C)C`: the growth is 89.4% in assay [1]; 75.6% in assay [2]; 85.4% in [3]; 92.6% in assay [4]; 102% in [5]; 79% in assay [6]. The growth in [7] is 81.4%; in assay [8], 95.8%; in assay [9], 86.8%; in [10] it was 82.4%.
Take `CCN(CC)CCn1c2ccc(OC)cc2c2sc3cc(O)ccc3c(=O)c21`: the growth is 61.2% in [1]; 47.3% in assay [2]; 23.6% in assay [3]; 23.9% in assay [4]; 82.2% in assay [5]; 4.69% (active) in assay [6]. The growth in assay [7] was 58.1%; in assay [8], 43.8%; in [9], 13.9%; in assay [10], 8.27% (active).
Turning to `O=S(=O)(N=C1C(Cl)=C(Cl)C(=NS(=O)(=O)c2ccccc2)C(Cl)=C1Cl)c1ccccc1`, the growth in assay [1] is 14%; in assay [2] it was 107%; in assay [3], 87.6%; in assay [4] it was 89.5%; in assay [5] it was 95.3%; in assay [6], -22.5% (active). Besides, the growth is 5% (active) in [7], 96.8% in assay [8], 73.6% in assay [9] and 55% in [10].
Regarding `Cc1nc2sc(C(=O)Nc3cccc4ccccc34)c(N)c2cc1C(=O)c1ccccc1`, the growth in assay [1] is 46.6%; in assay [2] it was 46%; in [3], 36.6%; in assay [4] it was 43.5%; in assay [5], 66.1%; in [6], 41.6%. Moreover, the growth in assay [7] is 36.5%; in assay [8] it was -10.9% (active); in assay [9] it was 12%; in assay [10] it was 21.4%.
Take `C=CC(=O)Nc1cccc(Oc2nccc(Nc3nnc(-c4ccc(Br)cc4)s3)n2)c1`: the growth in [1] was 110%; in assay [2], 101%; in assay [3], 99.2%; in [4], 78.9%; in assay [5], 152%; in [6], 100%. The growth is 81.2% in [7], 101% in assay [8], 87.3% in assay [9] and 100% in assay [10].
As to `COc1cc(C=C2C(=O)NC(=S)NC2=O)cc(CN2CCCC2)c1O`, the growth in [1] is 110%; in assay [2], 101%; in assay [3] it was 104%; in assay [4], 87%; in assay [5], 109%; in assay [6], 111%. Also, the growth in [7] was 90.5%; in assay [8] it was 101%; in [9], 107%; in assay [10] it was 110%.
Consider `O=C1Nc2ccc(Cl)cc2/C1=C/c1ccc[nH]1`, for which the growth in [1] was 96.2%; in assay [2] it was 32.8%; in assay [3], 87.5%; in assay [4], 47.7%; in [5], 61.4%; in [6] it was 59.6%. The growth was 45.7% in assay [7], 134% in assay [8], 96.2% in [9] and 83.4% in assay [10].
With `CSc1ccc2c3c(n(C[C@H](O)CO)c(=O)c2c1)-c1ccccc1C3=O`, the growth in [1] is 104%; in assay [2], 77.1%; in [3] it was 23.1%; in assay [4] it was 19.9%; in assay [5], 70.7%; in assay [6] it was -41% (active). Moreover, the growth in [7] was 27.9%; in assay [8], 52.3%; in assay [9] it was -4.25% (active); in assay [10], -17.8% (active).
Turning to `COc1ccc(CN2C(=O)OC(C)(COC(C)=O)C2=O)cc1` (stereo not drawn), the growth is 111% in [1]; 107% in assay [2]; 99.8% in assay [3]; 95% in assay [4]; 104% in [5]; 102% in assay [6]. Besides, the growth in assay [7] is 94.8%; in assay [8] it was 103%; in assay [9] it was 99.5%; in assay [10] it was 95.6%.
Consider `O=c1cc(CNc2cc(F)cc(F)c2)c2ccc(I)cc2[nH]1`, for which the growth in assay [1] was 39.2%; in [2], 44%; in assay [3], 51.7%; in assay [4], 39.7%; in [5] it was 53.3%; in assay [6] it was 36.3%. In addition, the growth was 26.6% in assay [7], 3.87% (active) in assay [8], 14.8% in [9] and 28.1% in [10].
Take `COc1cc(-c2nccc3[nH]c(-c4cccc5[nH]ccc45)nc23)cc(OC)c1OC`: the growth in assay [1] is 35.8%; in [2], 46.3%; in assay [3] it was 40.9%; in assay [4], 34%; in assay [5], 34.7%; in [6], 17%. The growth in assay [7] is 31.4%; in assay [8], -6.89% (active); in assay [9], 11.7%; in assay [10] it was 19.9%.
In the case of `O=C(CSc1nnnn1-c1ccccc1)Nc1ccc(Oc2ccccc2)cc1`, the growth in assay [1] is 81%; in assay [2], 100%; in assay [3] it was 88.4%; in assay [4], 77.2%; in assay [5] it was 119%; in assay [6], 99.7%. Further, the growth was 107% in [7], 103% in assay [8], 114% in [9] and 91.7% in [10].
For `CN(C)CCC(CCN(C)C)(C(=O)O)c1ccccc1`, the growth in assay [1] was 102%; in assay [2] it was 107%; in assay [3], 98.4%; in assay [4], 88.3%; in assay [5], 106%; in assay [6] it was 98.5%. For the same molecule, the growth in assay [7] is 95.4%; in assay [8] it was 90.4%; in [9], 100%; in [10], 109%.
Take `C[C@H]1[C@H](C)CC[C@]2(C(=O)NCCNCCN)CC[C@]3(C)C(=CC[C@@H]4[C@@]5(C)CCC(=O)C(C)(C)[C@@H]5CC[C@]43C)[C@H]12`: the growth in assay [1] was 91.4%; in assay [2], 79.4%; in assay [3], 68.2%; in assay [4], 60.3%; in assay [5], 74%; in assay [6], 77.1%. The growth in assay [7] was 61.5%; in assay [8], 75%; in [9], -11.7% (active); in assay [10] it was -9.76% (active).
Turning to `Nc1nc2ccccc2c2c(=O)c3cc(Cl)ccc3sc12`, the growth in [1] was 106%; in [2] it was 91.4%; in [3], 94.9%; in assay [4], 86.6%; in assay [5] it was 109%; in [6], 99.8%. Moreover, the growth in assay [7] was 87.8%; in assay [8], 107%; in [9], 101%; in [10], 105%.
In the case of `CC1(C)CC(=O)C2=C(C1)C(c1ccc(Cl)cc1)n1ncc(C#N)c1N2` (stereo not drawn), the growth was 103% in [1]; 92.8% in assay [2]; 90.9% in assay [3]; 85.5% in assay [4]; 107% in assay [5]; 93.2% in assay [6]. For the same molecule, the growth was 90.3% in [7], 103% in assay [8], 98.4% in [9] and 98.1% in [10].
Turning to `Cc1ccccc1N1CCN(C(=S)c2ccccc2)CC1`, the growth in assay [1] is 85%; in [2], 96.1%; in assay [3], 96.6%; in assay [4] it was 82.1%; in assay [5] it was 108%; in assay [6] it was 106%. Besides, the growth in assay [7] is 75.3%; in assay [8] it was 101%; in [9], 114%; in assay [10], 106%.
`COCCn1cc(-c2nc(-c3c[nH]c4ncccc34)cs2)c2ccccc21`: the growth in assay [1] was 77.5%; in assay [2], 16.4%; in assay [3], 77.8%; in assay [4], 41%; in assay [5] it was 36.2%; in assay [6] it was 67.6%. The growth was 62.7% in [7], 44.7% in assay [8], 56.6% in assay [9] and 48.7% in [10].
As to `CN1CCOCCN(C)Cc2ccc3ccc(cc3c2)CN(C)CCOCCN(C)Cc2ccc3ccc(cc3c2)C1`, the growth was 114% in [1]; 106% in [2]; 92.6% in assay [3]; 80.8% in [4]; 97.4% in assay [5]; 98.5% in [6]. Moreover, the growth in assay [7] is 77.7%; in [8], 79.1%; in assay [9], 56.3%; in assay [10], 74%.
With `Nc1nc(N)c2c(n1)NC(c1cccc(Nc3ccnc4cc(C(F)(F)F)ccc34)c1)CC(c1ccc3c(c1)OCO3)=N2` (stereo not drawn), the growth in assay [1] is 61.6%; in assay [2], 76.7%; in assay [3], 81.6%; in assay [4], 69.2%; in assay [5], 90.1%; in assay [6], 102%. Moreover, the growth in [7] is 59.6%; in assay [8] it was 87.9%; in assay [9], 50.9%; in [10], 29%.
Regarding `CC(C)(C)c1ccc(C(=O)N/N=C/c2ccc(O)cc2O)cc1`, the growth is 38.3% in assay [1]; 21.5% in [2]; 23.3% in assay [3]; 12.2% in [4]; 40.1% in [5]; 15.2% in assay [6]. For the same molecule, the growth is 15% in assay [7], 13.6% in assay [8], 9.83% (active) in [9] and 13.3% in assay [10].
As for `CS(=O)(=O)c1ccc(-c2nc3ccccc3n2CC(=O)N/N=C/c2ccccc2)cc1`, the growth in [1] was 99.7%; in [2] it was 92.9%; in assay [3], 108%; in assay [4], 76.3%; in assay [5], 103%; in [6], 101%. In addition, the growth in assay [7] was 89.4%; in [9], 104%; in assay [10], 117%.
As for `COc1ccc(/C=C2\CN(C(=O)C(Cl)Cl)C/C(=C\c3ccc(OC)c(OC)c3)C2=O)cc1OC`, the growth is 14.9% in [1]; 8.31% (active) in assay [2]; -60.6% (active) in [3]; -99% (active) in assay [4]; 22% in [5]; -82.7% (active) in assay [6]. Moreover, the growth in [7] was -17.2% (active); in [9], 12%; in assay [10], 5.43% (active).
